Hits are enriched below; roughly 3.9% of the tested compounds scored in any of these assays.
BoNT F protease – BoNT/F light chain protease inhibitors, primary screen, biochemical, flow cytometry, MLPCN library | Botulinum neurotoxin type F light chain protease (Clostridium botulinum) | Multiplex microsphere protease cleavage assay | inhibition, % at 10 µM | 360,000 compounds, 0.22% hits; in the data active = inhibition above about 35%, passing the limit was not always enough; inconclusive = no clear call, values can overlap the other calls
CCHF vOTU inh – CCHFV vOTU protease inhibitors, primary screen, biochemical, Pep-AMC substrate, fluorescence; AID 651958, 2012; 370,000 compounds, 0.55% hits; inhibition, % at 11.5 µM; in the data active = inhibition above about 30%
BoNT-A LC inh2 – BoNT/A light chain protease inhibitors, primary screen, biochemical, flow cytometry, MLPCN library; inhibition, % at 10 µM; multiplex microsphere protease substrate cleavage; 360,000 compounds, 0.17% hits
SARS 3CLpro inh – SARS-CoV 3CLpro protease inhibitors, primary screen, biochemical, quenched FRET; inhibition, % at 6 µM; Replicase polyprotein 1ab (Severe acute respiratory syndrome coronavirus), P0C6X7; recombinant SARS-CoV 3CLpro, quenched FRET peptide cleavage; 290,000 compounds, 0.14% hits; in the data active = inhibition above about 12%
Autofluor counter – counter-screen for toxin protease inhibitors: compound fluorescence. compound autofluorescence counterscreen, microsphere flow cytometry; hits give high values. fluorescence intensity (concentration not given with the values). 360,000 compounds, 3.1% hits. AID 624483; in the data active = fluorescence intensity above about 16000; inconclusive = no clear call, values can overlap the other calls
Anthrax LF inh2 – Bacillus anthracis LF protease inhibitors, primary screen, biochemical, multiplex microsphere, MLPCN library | inhibition, % at 10 µM | multiplex microsphere protease cleavage assay | AID 588501, 2011 | 360,000 compounds, 0.12% hits
Target sequence (P15917 whole entry, looked up): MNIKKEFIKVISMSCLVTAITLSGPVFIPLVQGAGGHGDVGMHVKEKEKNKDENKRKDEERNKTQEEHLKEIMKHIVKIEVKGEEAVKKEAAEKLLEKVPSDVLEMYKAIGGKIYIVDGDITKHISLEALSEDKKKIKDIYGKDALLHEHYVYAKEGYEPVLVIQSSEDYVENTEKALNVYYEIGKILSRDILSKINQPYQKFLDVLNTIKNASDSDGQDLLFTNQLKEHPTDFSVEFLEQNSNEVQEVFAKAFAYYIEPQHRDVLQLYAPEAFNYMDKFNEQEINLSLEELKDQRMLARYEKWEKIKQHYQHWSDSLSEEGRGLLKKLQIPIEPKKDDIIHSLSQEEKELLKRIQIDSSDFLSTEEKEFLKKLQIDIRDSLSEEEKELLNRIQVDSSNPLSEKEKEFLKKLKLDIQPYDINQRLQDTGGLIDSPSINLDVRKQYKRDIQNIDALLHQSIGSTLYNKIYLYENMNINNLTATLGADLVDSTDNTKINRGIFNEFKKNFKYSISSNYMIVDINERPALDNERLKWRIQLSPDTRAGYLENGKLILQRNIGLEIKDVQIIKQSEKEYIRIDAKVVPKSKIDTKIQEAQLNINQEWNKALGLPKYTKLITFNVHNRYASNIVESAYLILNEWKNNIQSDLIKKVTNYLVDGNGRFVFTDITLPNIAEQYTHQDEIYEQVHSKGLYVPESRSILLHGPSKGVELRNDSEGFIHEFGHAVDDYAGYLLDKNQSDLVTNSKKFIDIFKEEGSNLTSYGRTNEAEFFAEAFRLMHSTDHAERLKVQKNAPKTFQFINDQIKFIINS
Numbers stand for hits; n = inactive; u = inconclusive; x = no result shown. Cut-off read from the data, not from the text of the source, unless noted: active = inhibition above about 30%; inconclusive = no clear call, values can overlap the other calls; inactive = below that.

SMILES | BoNT F protease | CCHF vOTU inh | BoNT-A LC inh2 | SARS 3CLpro inh | Autofluor counter | Anthrax LF inh2
COc1ccc(-n2cnnc2SCc2csc(-c3ccccc3)n2)cc1 | n | n | u | n | 22341 | n
CN1CCN(c2ccc(S(=O)(=O)N3CCCCC3)cn2)CC1 | n | n | n | n | n | n
COc1ccc(C2NC(=O)c3ccccc3O2)cc1 (stereo not given) | u | n | n | n | n | n
CCOC(=O)C1CCCN(CC(=O)NC2CC2)C1 (stereo not given) | n | n | n | x | 16644 | n
OCCNC(=S)Nc1ccc2c(c1)OCCO2 | u | n | n | n | n | 30.0
CCOC(=O)c1cc(NC(=O)N(C(C)C)C2CCCCC2)c(C)nc1C | n | n | n | n | n | n
Cc1ccc(OCCNC(=O)C2CC(=O)N(c3ccc(C)cc3)C2)cc1 (stereo not given) | n | n | n | n | n | n
O=C(COC(=O)c1ccc(Sc2ncn[nH]2)c([N+](=O)[O-])c1)Nc1ccc(Cl)c(Cl)c1 | x | n | x | x | x | x
COCCNC(=O)c1ccccc1-c1ccccc1C(=O)O | n | n | n | n | n | n
O=C(NCC1CCCO1)c1cccc(Oc2ccc([N+](=O)[O-])cc2Cl)c1 (stereo not given) | n | n | n | n | n | n
CCCCCCC1CCC(c2nc(-c3ccncc3)no2)CC1 (stereo not given) | n | n | n | n | n | n
COC(=O)CSc1nnc(Cc2cc(=O)[nH]c(=O)[nH]2)n1-c1cccc(OC)c1 | n | n | n | n | n | n
O=C(OCCN=C1NS(=O)(=O)c2ccccc21)c1ccncc1 | n | n | n | n | n | n
CCN(CC)CCOC(c1ccccc1)c1ccc(C)cc1 (stereo not given) | n | n | n | n | n | n
CCOC(=O)Cc1nc(N2CCCN(C(C)=O)CC2)c2c(C)c(C(=O)OCC)sc2n1 | x | n | x | x | x | x
COc1ccc(C(=O)Nn2c(SCC(=O)NCc3ccco3)nc3ccccc3c2=O)cc1 | n | n | n | n | n | n
COc1ccc(C(=O)c2coc3c2C(=O)C(=O)c2ccccc2-3)cc1 | n | n | n | n | n | n
COc1ccc(-c2noc(-c3cccs3)n2)cc1OC | n | n | n | n | n | n
O=C1NC(=O)N(Cc2cccs2)C(=O)/C1=C/c1ccc(N2CCOCC2)cc1 | n | n | n | n | n | n
C=CC[C@@H](CC(=O)N[C@H](CO)Cc1ccccc1)C(=O)N[C@H](COC(=O)[C@H](CC=C)CC(=O)OC(C)(C)C)Cc1c[nH]c2ccccc12 | n | 37 | n | x | n | n
C=CCn1c(CCNC(=O)c2cccs2)nnc1SCC(=O)c1ccc(Cl)cc1 | n | n | n | n | 23328 | n
Cc1cc(C(=O)Nc2ccc3c(c2)OCO3)cs1 | n | x | n | n | n | n
COc1ccc(C(=O)Nc2c(Cl)cc(Cl)cc2C(=O)NCCN2CCOCC2)cc1 | n | n | u | n | 21881 | n
CCN(CC)CCNc1ccc(C)c2sc3ccc(O)cc3c(=O)c12 | n | n | n | x | n | n
CC(C)NC(=O)c1cc2nc(-c3ccco3)cc(C(F)(F)F)n2n1 | n | n | n | n | n | n
SMILES | BoNT F protease | CCHF vOTU inh | BoNT-A LC inh2 | SARS 3CLpro inh | Autofluor counter | Anthrax LF inh2
CCCCn1c(N)c(N(CC(C)C)C(=O)c2ccc([N+](=O)[O-])o2)c(=O)[nH]c1=O | n | n | n | x | n | n
Cc1cc2cc(CN(CCCN3CCOCC3)C(=O)NC3CCCCC3)c(=O)[nH]c2cc1C | n | n | n | n | 23619 | n
COc1ccc2[nH]c(=O)c(CN(CCc3ccccc3)Cc3nnnn3CC3CCCO3)cc2c1 (stereo not given) | n | n | n | n | n | n
COCCNC(=O)C(C)Oc1ccccc1 (stereo not given) | n | n | n | n | n | n
COc1ccc(C(CNC(=O)c2ccc(-c3nc4ccccc4s3)o2)N2CCCC2)cc1 (stereo not given) | n | n | n | x | 20254 | n
COc1ccc(CNC(=O)C[C@H]2C(=O)N(c3ccccc3)C[C@@H]2Cc2ccccc2)cc1 | n | n | n | n | n | n
COc1cccc(/C=N/NC(=O)Cn2nc([N+](=O)[O-])cc2C)c1 | x | n | x | n | x | x
CN(C)C(=O)Cn1c(=O)n(C)c2ccccc21 | n | n | n | n | 22347 | n
C=CCn1c(SCc2nc3ccccc3[nH]2)nnc1-c1ccc(OC)cc1 | n | n | n | n | 20347 | n
COc1ccc(-n2c(SCC(=O)Nc3ccc4c(c3)OCO4)nc3ccccc3c2=O)cc1 | n | n | n | n | 23540 | n
Cc1cc(NC(=O)CSc2nnc(-c3ccco3)n2Cc2ccco2)no1 | n | n | n | n | 19201 | n
O=C(Nc1ccccc1Cl)c1cccc(NC(=O)C2C3CC4OC(=O)C2C4C3)c1 (stereo not given) | n | n | n | n | 23034 | n
Cc1nc2nc3c(cn2n1)C(=O)CCC3 | n | n | n | n | 21199 | n
CC(C)N1CCC(N2CCN(C/C=C/c3ccccc3)CC2CCO)CC1 (stereo not given) | n | x | n | n | n | n
COc1ccc(-c2c(C)nn3c(N4CCN(Cc5ccccc5)CC4)cc(C)nc23)cc1OC | n | n | n | n | n | n
C/C(=N/NC(=O)c1ccoc1C)c1cccs1 | x | n | x | x | x | x
O=C(NCCOCC(F)(F)C(F)F)c1cc(F)c(F)cc1Cl | n | n | n | n | 20634 | n
CCN(CC(=O)Nc1ccc2c(c1)OCCO2)Cc1cc(=O)oc2c(C)c(C)ccc12 | n | n | u | n | 20523 | n
N#Cc1cnn(-c2ccc([N+](=O)[O-])cc2[N+](=O)[O-])c1N | n | n | n | x | n | n
CC(=O)c1cccc(NC(=O)c2oc(C)nc2C)c1 | n | n | n | n | 24179 | n
O=C(Nc1ccc(S(=O)(=O)N2CCCc3ccccc32)cc1)C1CCCO1 (stereo not given) | n | x | n | n | 17480 | n
Cc1ccccc1-c1nn[nH]n1 | n | n | n | n | 21118 | n
CCCCn1cnc2cc(NCc3cccc(OC)c3O)ccc21 | n | n | u | n | 20423 | n
CCOC(=O)Cc1csc(NC(=O)NC2(C(F)(F)F)Oc3ccccc3O2)n1 | n | n | n | n | 16388 | n
COC1=C[C@H](C(=O)NCc2ccccc2)[C@H](C)[C@@H](c2ccccc2)CC1=O | x | n | x | x | x | x
C=CCn1c(SCc2nc3ccccc3[nH]2)nnc1-c1cccc(OC)c1 | n | n | n | n | 22532 | n
O=C(O)/C=C/C(=O)NC1CCC(CC2CCC(NC(=O)/C=C/C(=O)O)CC2)CC1 (stereo not given) | n | n | n | n | n | n
CCc1ccc(NC(=O)CSc2nnc(-c3ccccn3)n2C)cc1 | n | n | n | n | 19708 | n
COc1ccc(CNC(=O)c2ccc(N3CCOCC3)c([N+](=O)[O-])c2)cc1 | n | n | n | n | n | n
